# POLK inh: inhibitors of human DNA polymerase kappa; Potency, µM (doses to about 107 µM), inactives show at the highest dose activity, negative = inhibition, hits mostly inhibitors; actives 0.53% (n = 400,000); purified Pol kappa, fluorescent DNA synthesis assay, 10 min; Q9UBT6; AID 588579; note: potency is the fitted concentration of half-maximal effect; % is set by controls: 0 for no effect and ±100 for the full control effect
#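 10 nM Pol kappa was preincubated with compounds for 15 min at room temperature. Reaction started with 50 nM (final) substrate. Fluorescence read kinetically at 0 and 10 min.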
# Pol beta inh: inhibitors of human DNA polymerase beta; P06746; Pol beta primer extension/strand displacement, fluorescence kinetic; Potency, µM (top dose mostly 114 µM), without a hit: at the highest dose activity change, negative = inhibition, usual class: inhibitors; actives 1.3% (n = 340,000); note: potency is the fitted concentration of half-maximal effect; % is set by controls: 0 for no effect and ±100 for the full control effect
#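 Pol beta (10 nM) and compounds were preincubated 15 min at room temperature, then 50 nM substrate (final) started primer extension/strand displacement. Reads were taken at 0 and 10 min; concentration-response data were fitted to a four-parameter Hill equation.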
# PI5P4K alpha inh: inhibitors of human PI5P4K alpha | AID 652105 | PI5P4Kalpha enzyme, ADP-Glo luminescence, 60 min; hits give low values | P48426 | actives 1.2% (n = 330,000) | max response, %; active = max response of -50% or lower; inconclusive = between -30% and -50%; inactive = -30% or higher; note: value at the top dose of about 77 µM; % is set by controls: 0 for no effect and ±100 for the full control effect
#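 Luminescence from ADP-Glo served as readout of PI5P4Kalpha activity in a qHTS format. Reaction: enzyme, substrate, compound, ATP at 5 microM final, 60 min at RT.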
# POLI inh: DNA polymerase iota (human) inhibition. actives 1% (n = 390,000). Pol iota fluorescent replication assay, 10 min. Potency, µM (series often up to 115 µM), without a hit: top-dose activity, negative = inhibition, hits mostly inhibitors; note: potency is the fitted concentration of half-maximal effect
#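 Fluorescent replication assay read twice, at 0 min and 10 min after adding 50 nM (final) substrate. Enzyme (10 nM) and compounds were first incubated 15 min at room temperature; enzyme-free buffer wells were negative controls.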
# WRN inhibitor: blocks human WRN helicase; Potency, µM (top dose mostly 114 µM), for the others: at the highest dose activity change, negative = inhibition, actives largely listed as inhibitors; WRN helicase unwinding, fluorescent forked duplex, kinetic; AID 651768; actives 0.46% (n = 360,000); note: potency is the fitted concentration of half-maximal effect; % is set by controls: 0 for no effect and ±100 for the full control effect; nearly all actives have a fitted effect of over 55% in size
#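 Enzyme (20 nM final) and test compound sit together 15 min at room temperature before substrate addition. Substrate is a single-forked duplex oligonucleotide (100 nM) labelled with fluorophore and quencher, with 2 mM ATP; helicase unwinding raises red fluorescence, read kinetically.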
# Pol eta inh: inhibitors of human DNA polymerase eta | Potency, µM (highest dose often 114 µM), without a hit: at the top dose activity change, negative = inhibition, usual class: inhibitors | Q9Y253 | actives 1.2% (n = 390,000) | AID 588591 | recombinant Pol eta, fluorescent DNA replication assay; note: potency is the fitted concentration of half-maximal effect; % is set by controls: 0 for no effect and ±100 for the full control effect
#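 Fluorescent replication assay: 50 nM final substrate added after a 15 min room-temperature compound preincubation with 10 nM enzyme. Signal taken at 0 min and again at 10 min.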
# * = called active by the depositor; ? = inconclusive; · = not tested or not shown; [ ] = remark or other dose. The list is not random: actives were taken first. Their share in the collection is about 2.8%. Unless noted, calls come from the whole dose curve; as a rule, active = well fitted curve in the direction sought with a large enough effect; inconclusive = small, poorly fitted or top-dose-only effect, or another doubt; inactive = no such curve, though single readings can be large; an effect the other way counts as inactive or inconclusive.
SMILES,POLK inh,Pol beta inh,PI5P4K alpha inh,POLI inh,WRN inhibitor,Pol eta inh
Cc1ccccc1CN1CCC(CNc2ncnc3onc(-c4ccc(Cl)cc4)c23)CC1,-4.5%,-2.1%,·,6.7%,·,-21.1%
Cc1ccccc1C1CC(=O)Oc2cc(C)c(Cl)c(C)c21 (stereo unspecified),-15.0%,·,·,·,·,·
O=C1C(=Cc2cn(-c3ccccc3)nc2-c2ccc(OCc3ccccc3F)cc2)SC(=S)N1CCS(=O)(=O)O,·,·,-78.8*,·,31.6µM*,·
Cn1cc([N+](=O)[O-])c(C(=O)n2cccn2)n1,-1.4%,3.1%,4.9,11.9%[58.9 µM],0.9%,3.1%
CCOc1ccc(-n2c(=O)c3c(C)c(C)sc3n(CC(=O)NCCc3ccccc3)c2=O)cc1,-10.1%,0.6%,·,-12.2%,·,·
COc1cc(OC)cc(C(=O)NCC(c2cccs2)S(=O)(=O)c2ccc(F)c(C)c2)c1 (stereo unspecified),-3.2%[60.1 µM],-38.6%,·,-19.8%,·,12.3%
O=C(C[n+]1cc(Br)cc2ccccc21)c1ccc(O)c(O)c1,2.82µM*,·,·,?,·,·
O=c1cc(O)cc(/C=C/c2ccc(O)c(O)c2)o1,0.752µM*,0.224µM*,·,0.708µM*,·,0.794µM*
CCCCCCCCCCCCCCCC[N+](C)(C)CC,-7.0%,·,-62.8*,19.5%,-11.2%,89.1µM*
Cc1cc(NS(=O)(=O)c2ccc(NC(=O)c3cc(-c4cccnc4)nc4ccc(Cl)cc34)cc2)no1,-10.6%,6.1%,·,7.9%,-7.3%,?
CSc1nc(-c2ccco2)nn1C(=O)c1cccs1,-14.3%,-23.6%,-5.5,?,11.4%,-9.9%
O=C(Nc1cccc(C(=O)Nc2ccc(S(=O)(=O)O)c3cc(S(=O)(=O)O)cc(S(=O)(=O)O)c23)c1)Nc1cccc(C(=O)Nc2ccc(S(=O)(=O)O)c3cc(S(=O)(=O)O)cc(S(=O)(=O)O)c23)c1,1.89µM*,2.38µM*,·,10µM*,·,1.78µM*
Cc1cccc(NC(=O)COC(=O)c2ccccc2SCC(=O)N2CCCC2)c1,-9.8%,18.2%,3.4,22.6%,-30.3%,-22.6%
O=C(CCCN1C(=O)/C(=C\c2ccccc2)SC1=S)N1CCOCC1,-16.1%,·,-0.5,10.3%,-35.3%,-5.1%
CC1CCCCC1NS(=O)(=O)c1ccc2c(c1)CC(=O)N2C (stereo unspecified),0.0%,1.7%,-0.3,27.0%,-8.7%,-12.5%
O=C(OC1CCOC1=O)c1ccc(Cl)c(S(=O)(=O)N2CCOCC2)c1 (stereo unspecified),?,·,-9.6,70.8µM*,-9.8%,39.8µM*
CCOC(=O)C1CCN(C(=O)Nc2ccc3nc(-c4ccco4)c(-c4ccco4)nc3c2)CC1,15.8µM*,1.58µM*,-70.2*,2.82µM*,35.5µM*,2.82µM*
O=C(CCOc1ccccc1)Nc1ccc(S(=O)(=O)N2CCCC2)cc1,-8.3%,4.1%,-0.8,0.1%,-5.3%,-10.6%
Cc1nn2cc(-c3ccc(OC(C)C)cc3)nc2s1,-4.2%,39.6%,·,-27.8%,·,5.1%
CC1(C)Cc2c(C#N)c(NCc3ccco3)nc(-c3ccco3)c2CO1,-44.7%,?,?,?,-23.8%[57.1 µM],14.1µM*
O=C1N/C(=C/c2cccn2-c2ccc(F)cc2)C(=O)N1Cc1ccccc1,-0.6%,7.6%,·,-15.9%[58.9 µM],1.3%,-3.1%
COC(=O)CCC(C(=O)CN1C(=O)c2ccccc2C1=O)N1C(=O)c2ccccc2C1=O (stereo unspecified),-0.6%,·,-8.8,15.3%,-1.4%,-3.7%
CC(C)C(=O)Nc1ccc(C(=O)NNC(=S)NC(=O)c2ccco2)cc1,-11.3%,-1.6%,-3.1,11.1%,-0.1%,26.6%
COc1cccc(/C(O)=C/c2nc3ccc(C(=O)NCCc4ccc(Cl)cc4)cc3[nH]c2=O)c1,-16.4%,-0.1%,-92.9*,-3.2%,2.8%,-8.4%
Cc1cccc(Nc2nc(N)c(C#N)c(CC#N)c2C#N)c1,-2.7%,29.6%,-53.9*,106.5%,0.2%,-12.7%
SMILES,POLK inh,Pol beta inh,PI5P4K alpha inh,POLI inh,WRN inhibitor,Pol eta inh
Cc1c(C(=O)O)sc2nc(/C=C/c3cccc(F)c3)[nH]c(=O)c12,9.4%,44.7µM*,-54.6*,-4.6%,-3.4%[11.6 µM],79.4µM*
CCOc1cccc(NC(=O)/C(C#N)=C\c2cn(CC(=O)O)c3ccccc23)c1,0.3%,50.1µM*,-23.3,-2.1%,-5.6%,?
COC(=O)CCCC1=CC2=CC(=O)C(C)(OC(=O)c3cccs3)C(=O)C2=CN1c1ccccc1 (stereo unspecified),-38.9%,·,-13.9,?,-7.2%,?
O=C(Cc1ccccc1)NNC(=O)c1ccc(NC(=O)c2ccccc2)cc1,-12.6%,20µM*,-10.8,?,-11.3%,-14.6%
CC[C@]12c3[nH]c4ccc(Cl)cc4c3CCN1C(=O)[C@@H](CC(=O)NCCCn1ccnc1)C[C@@H]2C(=O)N1CCN(C(=O)C2CC2)CC1,13.9%,·,2.9,89.1µM*,-0.8%[11.6 µM],-5.6%
c1ccc(-c2cc3c(-n4cccc4)ncnc3o2)cc1,?,-11.4%,6.1,79.4µM*,?,?
N=C1SCC(=O)N1c1ncc(Cc2cccc(Cl)c2)s1,-15.6%,-0.1%,-6.9,70.7%,-7.5%,-11.8%
Cc1cc(N)c2ccccc2[n+]1CCCCCCCCCCCCCC[n+]1c(C)cc(N)c2ccccc21,·,10µM*,·,-123.2%[58.9 µM],·,?
Cc1cccc(Nc2nc(N)nc(N)c2N=O)c1,-4.3%,·,-50.9*,1.8%,-11.8%,-5.1%
O=C(Nc1ccccc1N1CCOCC1)c1cc(-c2ccco2)nc2ccccc12,-41.1%,14.1µM*,?,?,-15.4%,?
COCCN1C[C@@H](CO)O[C@@H](n2cnc3c(N(C)C)ncnc32)C1,·,·,0.1,·,7.2%,·
Cc1cc(C)n(-c2ccc(C(=O)N3CCN(S(=O)(=O)c4ccc(OC(F)(F)F)cc4)CC3)cc2)n1,·,·,2.5,·,3.4%,-16.3%
Cc1ccc(NC(=S)NC(=O)/C=C/c2ccco2)c(O)c1,?,17.8µM*,-53.8*,?,-19.3%,?
C#CCOCCOCCOCCNc1nc(N2CCN(C(=O)CCCCCCCCCCNC(=O)[C@H](CO)n3cc(CCCSC)nn3)CC2)nc(N2CCN(C(=O)CCCCCCCCCCNC(=O)[C@H](CCCN=C(N)N)n3cc(C[C@@H](C)CC)nn3)CC2)n1,-15.7%,·,-79.0*,?,?,?

# From PubChem BioAssay
